# PubChem BioAssay (NCATS)
# Records with an inconclusive call do not appear. Unmarked numbers belong to inactive results. Calls of active or inactive are those of the source. The call rests on the fitted dose curve; in most records, active means well fitted cell-killing curve with a large enough effect; inconclusive means small, poorly fitted or top-dose-only effect, or effect the other way; inactive means flat fitted curve, though single readings scatter.
# System: PA-1
# Assay: Primary qHTS to identify gynecologic anti-cancer compounds using libraries of approved drugs and bioactive compounds (AID 1345084); further: nearly all actives have a fitted effect of over 55% in size
# Conditions: Gynecologic cancer cell panel viability, ATPlite luminescence, 48 h; series mostly up to 57.5 µM; activity change, negative = cytotoxicity: at the top concentration
# Procedure, shortened: (§1)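 Cells, 1,000 per well, plated 16 h, then exposed 48 h at 37 C to compounds. Viability by ATPlite luminescence after 15 min at room temperature.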
# On the % scale 0 is the no-effect control and ±100 the full control effect; potency means the concentration at half of the fitted maximal effect.
SMILES,"activity change, negative = cytotoxicity",Potency
CN1C(=O)[C@@H](NC(=O)c2cc3ccccc3[nH]2)N=C(c2ccccc2)c2ccccc21,-16.8%,
C=CC[C@]1(O)CC[C@H]2[C@@H]3CCC4=CC(=O)CCC4=C3C=C[C@@]21C,-21.1%,
CC(CC(C#N)(c1ccccc1)c1ccccc1)N(C)C (centres undefined),-21.1% [at 116 µM],
CNC(=O)NC(O)C(Cl)(Cl)Cl (centres undefined),13.4%,
CC(C)=CCN1CC[C@@]2(C)c3cc(O)ccc3C[C@@H]1[C@@H]2C,-3% [at 116 µM],
CC1N=C(N)OC1c1ccccc1 (centres undefined),-15.4% [at 116 µM],
O=C(NC(=O)c1c(F)cccc1F)Nc1cc(Cl)c(OC(F)(F)C(F)C(F)(F)F)cc1Cl (centres undefined),-1.97%,
COP(=S)(OC)Oc1ccc(Sc2ccc(OP(=S)(OC)OC)cc2)cc1,-0.659%,
CN1CCc2cc(Cl)c(O)cc2[C@H]2c3ccccc3CC[C@@H]21,1.54%,
CCCC(C)C1(CC)C(=O)N=C(S)NC1=O (centres undefined),-2.96%,
CCC1(CC)C(=O)NC(=O)NC1=O,6.52%,
N#Cc1nn(-c2c(Cl)cc(C(F)(F)F)cc2Cl)c(N)c1S(=O)C(F)(F)F (centres undefined),5.42%,
CC[C@H](O)C(C[C@H](C)N(C)C)(c1ccccc1)c1ccccc1,-21.1% [at 116 µM],
Cc1c(Cl)c(=O)oc2cc(OP(=O)(OCCCl)OCCCl)ccc12,1.82%,
CC#C[C@]1(O)CC[C@H]2[C@@H]3C[C@H](C)C4=CC(=O)CC[C@]4(C)[C@H]3CC[C@@]21C,,25.1 µM (active)
CCO[C@H]1O[C@@H]2OC3(C)CC[C@H]4[C@H](C)CC[C@@H]([C@H]1C)[C@@]24OO3,9.04%,
CC(=O)OC1(c2ccccc2)CCN(CCc2ccccc2)CC1,-29.6% [at 116 µM],
CC[n+]1c(-c2ccccc2)c2cc(N)ccc2c2ccc(N)cc21,,1.26 µM (active)
Clc1ccc(CSC(Cn2ccnc2)c2ccc(Cl)cc2Cl)cc1 (centres undefined),-21.8%,
O=C1NCN(c2ccccc2)C12CCN(CCCOc1ccc(F)cc1)CC2,0.21%,

# System: SKOV3
# Assay: as above
# Conditions: Gynecologic cancer cell panel viability, ATPlite luminescence, 48 h; series mostly up to 57.5 µM; activity change, negative = cytotoxicity: at the top concentration
# Procedure, shortened: as §1
SMILES,Potency,"activity change, negative = cytotoxicity"
c1ccc2c(c1)Sc1ccccc1N2CC1CN2CCC1CC2 (centres undefined),28.2 µM (active),
CNC(=O)NC(O)C(Cl)(Cl)Cl (centres undefined),,3.53%
CC(C)=CCN1CC[C@@]2(C)c3cc(O)ccc3C[C@@H]1[C@@H]2C,,-28% [at 116 µM]
COP(=S)(OC)Oc1ccc(Sc2ccc(OP(=S)(OC)OC)cc2)cc1,,-17.1%
CN1CCc2cc(Cl)c(O)cc2[C@H]2c3ccccc3CC[C@@H]21,,-7.37%
CCC1(CC)C(=O)NC(=O)NC1=O,,2.05%
CN(C)C(=S)SSC(=S)N(C)C,1.58 µM (active),
Cc1c(Cl)c(=O)oc2cc(OP(=O)(OCCCl)OCCCl)ccc12,,-8.79%
Oc1ccc2[nH]cc(CCCCN3CC=C(c4ccccc4)CC3)c2c1,,-20.3%
CCO[C@H]1O[C@@H]2OC3(C)CC[C@H]4[C@H](C)CC[C@@H]([C@H]1C)[C@@]24OO3,,21.9%
C[C@H](N)[C@H](O)c1ccc(O)c(O)c1,25.1 µM (active),
CN1[C@@H]2CC[C@H]1CC(OC(=O)c1cc(Cl)cc(Cl)c1)C2 (some centres undefined),,-16.1%
Clc1ccc(CO/N=C(\Cn2ccnc2)c2ccc(Cl)cc2Cl)c(Cl)c1,,0%
CCN(CC)Cc1nccn1-c1ccc([N+](=O)[O-])cc1C(=O)c1ccccc1Cl,,-17.9%
O=C1NCN(c2ccccc2)C12CCN(CCCOc1ccc(F)cc1)CC2,,-0.116%

# System: Tov-21-G
# Assay: as above
# Conditions: Gynecologic cancer cell panel viability, ATPlite luminescence, 48 h; series mostly up to 57.5 µM; activity change, negative = cytotoxicity: at the top concentration
# Procedure, shortened: as §1
SMILES,"activity change, negative = cytotoxicity",Potency
CC[C@H]1C[C@H]2[C@@H]3CCC4=CC(=O)CC[C@@H]4[C@H]3CC[C@]2(C)[C@H]1O,-0.177%,
CN1C(=O)[C@@H](NC(=O)c2cc3ccccc3[nH]2)N=C(c2ccccc2)c2ccccc21,-14.1%,
CCC(OC(C)=O)C(CC(C)NC)(c1ccccc1)c1ccccc1 (centres undefined),-30.4% [at 116 µM],
C=CC[C@]1(O)CC[C@H]2[C@@H]3CCC4=CC(=O)CCC4=C3C=C[C@@]21C,-18.1%,
CC(CC(C#N)(c1ccccc1)c1ccccc1)N(C)C (centres undefined),2.69% [at 116 µM],
CNC(=O)NC(O)C(Cl)(Cl)Cl (centres undefined),2.12%,
CC(C)=CCN1CC[C@@]2(C)c3cc(O)ccc3C[C@@H]1[C@@H]2C,13.5% [at 116 µM],
CC1N=C(N)OC1c1ccccc1 (centres undefined),-1.39% [at 116 µM],
Clc1ccc(C(OCCN2CCCCC2)c2ccccc2)cc1 (centres undefined),-3.9%,
O=C(NC(=O)c1c(F)cccc1F)Nc1cc(Cl)c(OC(F)(F)C(F)C(F)(F)F)cc1Cl (centres undefined),3.64%,
COP(=S)(OC)Oc1ccc(Sc2ccc(OP(=S)(OC)OC)cc2)cc1,-5.38%,
CN1CCc2cc(Cl)c(O)cc2[C@H]2c3ccccc3CC[C@@H]21,-7.95%,
CCCC(C)C1(CC)C(=O)N=C(S)NC1=O (centres undefined),-0.424%,
CCC1(CC)C(=O)NC(=O)NC1=O,6.15%,
N#Cc1nn(-c2c(Cl)cc(C(F)(F)F)cc2Cl)c(N)c1S(=O)C(F)(F)F (centres undefined),-5.12%,
CC[C@H](O)C(C[C@H](C)N(C)C)(c1ccccc1)c1ccccc1,-15.1% [at 116 µM],
CCCN(CCC)CCc1c[nH]c2ccccc12,-10.1% [at 116 µM],
Cc1c(Cl)c(=O)oc2cc(OP(=O)(OCCCl)OCCCl)ccc12,-3.84%,
Oc1ccc2[nH]cc(CCCCN3CC=C(c4ccccc4)CC3)c2c1,-25.9%,
CC#C[C@]1(O)CC[C@H]2[C@@H]3C[C@H](C)C4=CC(=O)CC[C@]4(C)[C@H]3CC[C@@]21C,-12%,
CCO[C@H]1O[C@@H]2OC3(C)CC[C@H]4[C@H](C)CC[C@@H]([C@H]1C)[C@@]24OO3,2.77%,
CC(=O)OC1(c2ccccc2)CCN(CCc2ccccc2)CC1,-2.62% [at 116 µM],
C=CCOC(Cn1ccnc1)c1ccc(Cl)cc1Cl (centres undefined),0.89%,
CC[n+]1c(-c2ccccc2)c2cc(N)ccc2c2ccc(N)cc21,,15.8 µM (active)
Clc1ccc(CSC(Cn2ccnc2)c2ccc(Cl)cc2Cl)cc1 (centres undefined),-12.9%,
CN1[C@@H]2CC[C@H]1CC(OC(=O)c1cc(Cl)cc(Cl)c1)C2 (some centres undefined),-8.89%,
Clc1ccc(CO/N=C(\Cn2ccnc2)c2ccc(Cl)cc2Cl)c(Cl)c1,-9.17%,
CCN(CC)Cc1nccn1-c1ccc([N+](=O)[O-])cc1C(=O)c1ccccc1Cl,7.47%,
O=C1NCN(c2ccccc2)C12CCN(CCCOc1ccc(F)cc1)CC2,-19.2%,
